Results on four compounds are retold here after PubChem BioAssay (NCI).

This is part of a sample that, as a whole, favours compounds with a hit. Of some 79,000 tested, about 15% had one in any assay. A number with no mark means an inactive call. Active and inactive are the calls of the source. Cut-off read from the data, not from the text of the source: active = growth inhibition above about 70%; inactive = the rest.

Test [1] is described as follows: NCI Yeast Anticancer Drug Screen. Data for the rad50 strain (AID 155).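 Note: 0% = growth of vehicle-only cultures of the same strain.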 Particulars: S. cerevisiae rad50 strain growth inhibition, active compounds read high. A digest of the protocol: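 Growth of the mutant yeast was measured after compound exposure and referenced to vehicle-treated cultures.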
Test [2] is described as follows: NCI Yeast Anticancer Drug Screen. Data for the mec2-1 strain (AID 157). The settings on record: S. cerevisiae mec2-1 strain, active compounds read high. The procedure, abridged: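 Strain: mec2-1 (DNA repair/cell cycle alteration). Compound exposure, then growth measured; inhibition expressed relative to vehicle.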
Test [3] is described as follows: NCI Yeast Anticancer Drug Screen. Data for the sgs1 mgt1 strain (AID 161).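 Note: 0% = growth of cultures given vehicle only.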 The settings on record: S. cerevisiae sgs1 mgt1 strain, active compounds read high. The procedure, abridged:
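Genetically altered yeast, compound exposure, growth inhibition relative to vehicle.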

A short description of test [4]: NCI Yeast Anticancer Drug Screen. Data for the cln2 rad14 strain (AID 165).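 Note: 0% = growth equal to vehicle treated cultures.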 The settings on record: S. cerevisiae cln2 rad14 strain, active compounds read high. A digest of the protocol: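 Compounds are applied to the cln2 rad14 yeast strain, and growth is then compared with that of vehicle-treated cultures to give inhibition.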
A short description of test [5]: NCI Yeast Anticancer Drug Screen. Data for the bub3 strain (AID 167). Particulars: S. cerevisiae bub3 mutant strain, active compounds read high. The procedure, abridged:
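Whole-cell yeast assay. The mutant strain was incubated with compounds, and growth inhibition was determined by comparison with vehicle-treated cells.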

Test [6] in a line: NCI Yeast Anticancer Drug Screen. Data for the mlh1 rad18 strain (AID 175). The settings on record: S. cerevisiae mlh1 rad18 strain growth inhibition, active compounds read high. A digest of the protocol: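 Read-out is yeast growth inhibition, calculated against vehicle-only controls. The compound was applied to a strain engineered with DNA damage repair alterations.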
Where [7] appears, read: at 5.0 µM (retest, dose inferred, filed as 0.5).
[8] abbreviates: at 50.0 µM (retest, dose inferred, filed as 5.0).

For `COC1(OC)C(C#N)(C#N)C2(C(=O)Nc3ccccc32)C1(OC)OC` (configuration not stated), the growth inhibition in test [1] (setting [7]) was 11%; in test [1] (setting [8]), -4%; in test [1] (at 50.0 µM), 15.4%; in test [2] (setting [7]), -12%; in test [2] (setting [8]), -16%; in test [2] (at 50.0 µM), 12.2%. Further, the growth inhibition is -2% in test [3] (setting [7]); -25% in test [3] (setting [8]); 97% (active) in test [3] (at 50.0 µM); -4% in test [4] (setting [7]); -7% in test [4] (setting [8]); 28% in test [4] (at 50.0 µM). For the same compound, the growth inhibition was -14% in test [5] (setting [7]); 38% in test [5] (setting [8]); -7.6% in test [5] (at 50.0 µM); 10% in test [6] (setting [7]); -22% in test [6] (setting [8]); 90% (active) in test [6] (at 50.0 µM).
For `S=C(Nc1ccc(Cl)c(Cl)c1)N1c2ccccc2-n2cccc2C1c1cccnc1` (configuration not stated), the growth inhibition in test [1] (setting [7]) is 49%; in test [1] (setting [8]), 99% (active); in test [1] (at 50.0 µM), 80.8% (active); in test [2] (setting [7]), 46%; in test [2] (setting [8]) it was 99% (active); in test [2] (at 50.0 µM), 84.5% (active). Besides, the growth inhibition in test [3] (setting [7]) was 59%; in test [3] (setting [8]), 94% (active); in test [3] (at 50.0 µM) it was 85% (active); in test [4] (setting [7]), 91% (active); in test [4] (setting [8]), 94% (active); in test [4] (at 50.0 µM), 84.7% (active). In addition, the growth inhibition was 72% (active) in test [5] (setting [7]); 89% (active) in test [5] (setting [8]); 84% (active) in test [5] (at 50.0 µM); 45% in test [6] (setting [7]); 100% (active) in test [6] (setting [8]); 87.8% (active) in test [6] (at 50.0 µM).
`COCC(O)Cn1cc([N+](=O)[O-])nc1C` (configuration not stated): the growth inhibition in test [1] (setting [7]) is 4%; in test [1] (setting [8]), -1%; in test [1] (at 50.0 µM), 2.7%; in test [2] (setting [7]), 1%; in test [2] (setting [8]), -3%; in test [2] (at 50.0 µM), -5.25%. Further, the growth inhibition in test [3] (setting [7]) was -1%; in test [3] (setting [8]), 2%; in test [3] (at 50.0 µM) it was -4.8%; in test [4] (setting [7]), 0%; in test [4] (setting [8]) it was -2%; in test [4] (at 50.0 µM), 9.45%. The growth inhibition in test [5] (setting [7]) is -4%; in test [5] (setting [8]), -4%; in test [5] (at 50.0 µM), 19.2%; in test [6] (setting [7]), 6%; in test [6] (setting [8]), 4%; in test [6] (at 50.0 µM) it was 9.4%.
With `O=C1/C(=C/c2ccc(F)cc2)CNC/C1=C\c1ccc(F)cc1`, the growth inhibition in test [1] (setting [7]) was 12%; in test [1] (setting [8]), 44%; in test [1] (at 50.0 µM), 79.2% (active); in test [2] (setting [7]), 5%; in test [2] (setting [8]) it was 36%; in test [2] (at 50.0 µM) it was 84.8% (active). Further, the growth inhibition in test [3] (setting [7]) was -2%; in test [3] (setting [8]), 31%; in test [3] (at 50.0 µM), 79.2% (active); in test [4] (setting [7]) it was 35%; in test [4] (setting [8]) it was 43%; in test [4] (at 50.0 µM), 70.6% (active). Besides, the growth inhibition is -11% in test [5] (setting [7]); 37% in test [5] (setting [8]); 79.8% (active) in test [5] (at 50.0 µM); 16% in test [6] (setting [7]); 53% in test [6] (setting [8]); 85.5% (active) in test [6] (at 50.0 µM).
